Columns and labels:
[1] = target: RAC-alpha serine/threonine-protein kinase (Homo sapiens) (UniProt P31749); settings: at 0.1 µM
[2] = target: RAC-alpha serine/threonine-protein kinase (Homo sapiens) (UniProt P31749); settings: at 1 µM
[3] = target: RAC-beta serine/threonine-protein kinase (Homo sapiens) (UniProt P31751); settings: at 0.1 µM
[4] = target: RAC-beta serine/threonine-protein kinase (Homo sapiens) (UniProt P31751); settings: at 1 µM
[5] = target: RAC-gamma serine/threonine-protein kinase (Homo sapiens) (UniProt Q9Y243); settings: at 0.1 µM
Sequence of RAC-gamma serine/threonine-protein kinase (Homo sapiens) (Q9Y243 whole entry): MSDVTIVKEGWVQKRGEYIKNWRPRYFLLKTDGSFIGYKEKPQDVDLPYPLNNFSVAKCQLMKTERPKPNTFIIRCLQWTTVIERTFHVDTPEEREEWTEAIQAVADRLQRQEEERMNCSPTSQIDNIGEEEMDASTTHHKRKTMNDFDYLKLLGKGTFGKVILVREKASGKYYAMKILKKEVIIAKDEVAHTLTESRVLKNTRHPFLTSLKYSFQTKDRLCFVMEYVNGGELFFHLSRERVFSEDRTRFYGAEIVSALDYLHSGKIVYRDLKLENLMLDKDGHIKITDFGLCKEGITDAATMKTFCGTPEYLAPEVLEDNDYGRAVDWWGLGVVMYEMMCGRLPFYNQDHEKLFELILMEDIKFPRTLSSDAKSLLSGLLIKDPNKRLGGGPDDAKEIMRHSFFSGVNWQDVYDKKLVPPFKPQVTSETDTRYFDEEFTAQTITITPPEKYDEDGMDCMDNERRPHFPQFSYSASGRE

[6] = target: RAC-gamma serine/threonine-protein kinase (Homo sapiens) (UniProt Q9Y243); settings: at 1 µM
[7] = target: G protein-coupled receptor kinase 6 (Homo sapiens) (UniProt P43250); settings: at 0.1 µM
[8] = target: G protein-coupled receptor kinase 6 (Homo sapiens) (UniProt P43250); settings: at 1 µM
[9] = target: T1, Rhodopsin kinase GRK7 (Homo sapiens) (UniProt Q8WTQ7); settings: at 0.1 µM
T1 sequence (whole entry): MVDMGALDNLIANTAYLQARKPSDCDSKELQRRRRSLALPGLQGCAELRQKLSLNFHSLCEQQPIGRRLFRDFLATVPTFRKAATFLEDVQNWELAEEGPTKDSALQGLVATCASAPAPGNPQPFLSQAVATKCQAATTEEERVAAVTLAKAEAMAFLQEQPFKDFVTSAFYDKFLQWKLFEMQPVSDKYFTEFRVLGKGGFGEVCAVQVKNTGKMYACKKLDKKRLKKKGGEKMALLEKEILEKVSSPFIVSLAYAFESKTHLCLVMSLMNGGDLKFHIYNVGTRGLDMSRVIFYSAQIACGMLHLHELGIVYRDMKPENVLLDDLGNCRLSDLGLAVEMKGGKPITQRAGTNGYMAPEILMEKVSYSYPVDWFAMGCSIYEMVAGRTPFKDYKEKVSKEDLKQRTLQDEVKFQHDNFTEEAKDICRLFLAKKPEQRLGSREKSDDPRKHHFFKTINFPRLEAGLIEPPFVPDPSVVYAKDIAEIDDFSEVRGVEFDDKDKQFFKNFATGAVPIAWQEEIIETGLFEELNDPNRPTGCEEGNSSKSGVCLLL

[10] = target: T1, Rhodopsin kinase GRK7 (Homo sapiens); settings: at 1 µM
[11] = target: Serine/threonine-protein kinase MRCK alpha (Homo sapiens) (UniProt Q5VT25); settings: at 0.1 µM
Sequence of Serine/threonine-protein kinase MRCK alpha (Homo sapiens) (Q5VT25 whole entry): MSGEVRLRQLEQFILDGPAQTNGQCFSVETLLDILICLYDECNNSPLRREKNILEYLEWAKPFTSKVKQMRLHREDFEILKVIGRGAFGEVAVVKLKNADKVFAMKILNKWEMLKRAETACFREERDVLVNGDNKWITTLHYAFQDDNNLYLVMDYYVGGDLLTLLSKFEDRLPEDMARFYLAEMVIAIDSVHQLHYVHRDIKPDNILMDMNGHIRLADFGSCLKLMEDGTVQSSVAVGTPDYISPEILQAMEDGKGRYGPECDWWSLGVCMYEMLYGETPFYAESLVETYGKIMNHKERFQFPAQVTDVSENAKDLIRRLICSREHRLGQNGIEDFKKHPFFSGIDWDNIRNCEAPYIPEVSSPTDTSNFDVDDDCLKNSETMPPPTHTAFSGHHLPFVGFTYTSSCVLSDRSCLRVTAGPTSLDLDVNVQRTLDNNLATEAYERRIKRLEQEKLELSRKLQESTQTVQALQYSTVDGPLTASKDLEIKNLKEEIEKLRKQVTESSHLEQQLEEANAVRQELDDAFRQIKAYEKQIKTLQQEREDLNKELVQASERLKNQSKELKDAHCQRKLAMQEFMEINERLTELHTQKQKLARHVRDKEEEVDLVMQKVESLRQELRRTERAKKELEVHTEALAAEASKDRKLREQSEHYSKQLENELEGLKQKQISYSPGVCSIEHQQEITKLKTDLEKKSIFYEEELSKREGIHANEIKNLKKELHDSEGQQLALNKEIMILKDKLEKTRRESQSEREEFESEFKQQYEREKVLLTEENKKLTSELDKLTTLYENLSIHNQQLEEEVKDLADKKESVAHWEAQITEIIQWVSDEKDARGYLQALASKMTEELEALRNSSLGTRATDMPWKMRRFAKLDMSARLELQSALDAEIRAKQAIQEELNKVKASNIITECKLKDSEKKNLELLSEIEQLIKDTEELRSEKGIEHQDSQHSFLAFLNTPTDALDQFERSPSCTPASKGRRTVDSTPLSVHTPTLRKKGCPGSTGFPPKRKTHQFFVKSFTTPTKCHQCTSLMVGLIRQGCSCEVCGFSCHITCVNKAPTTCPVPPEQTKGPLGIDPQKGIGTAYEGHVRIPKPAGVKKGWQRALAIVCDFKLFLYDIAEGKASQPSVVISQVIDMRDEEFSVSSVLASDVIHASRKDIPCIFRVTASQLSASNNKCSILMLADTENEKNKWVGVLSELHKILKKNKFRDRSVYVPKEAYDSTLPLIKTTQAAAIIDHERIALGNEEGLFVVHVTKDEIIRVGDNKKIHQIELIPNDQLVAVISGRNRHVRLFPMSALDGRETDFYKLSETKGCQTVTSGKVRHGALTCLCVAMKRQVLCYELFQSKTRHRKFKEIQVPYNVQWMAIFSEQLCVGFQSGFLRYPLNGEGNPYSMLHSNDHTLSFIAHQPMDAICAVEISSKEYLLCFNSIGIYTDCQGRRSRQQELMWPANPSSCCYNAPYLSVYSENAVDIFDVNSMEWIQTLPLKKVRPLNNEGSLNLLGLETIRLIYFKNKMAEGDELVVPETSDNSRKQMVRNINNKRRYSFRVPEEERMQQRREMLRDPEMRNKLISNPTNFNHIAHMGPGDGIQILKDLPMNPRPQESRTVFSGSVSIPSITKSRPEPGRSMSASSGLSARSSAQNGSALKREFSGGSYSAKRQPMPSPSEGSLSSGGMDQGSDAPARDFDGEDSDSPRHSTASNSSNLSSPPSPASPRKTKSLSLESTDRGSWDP

[12] = target: Serine/threonine-protein kinase MRCK alpha (Homo sapiens) (UniProt Q5VT25); settings: at 1 µM
[13] = target: Serine/threonine-protein kinase MRCK beta (Homo sapiens) (UniProt Q9Y5S2); settings: at 0.1 µM
[14] = target: Serine/threonine-protein kinase MRCK beta (Homo sapiens) (UniProt Q9Y5S2); settings: at 1 µM
[15] = target: Ribosomal protein S6 kinase alpha-5 (Homo sapiens) (UniProt O75582); settings: at 0.1 µM
Sequence of Ribosomal protein S6 kinase alpha-5 (Homo sapiens) (O75582 whole entry, looked up): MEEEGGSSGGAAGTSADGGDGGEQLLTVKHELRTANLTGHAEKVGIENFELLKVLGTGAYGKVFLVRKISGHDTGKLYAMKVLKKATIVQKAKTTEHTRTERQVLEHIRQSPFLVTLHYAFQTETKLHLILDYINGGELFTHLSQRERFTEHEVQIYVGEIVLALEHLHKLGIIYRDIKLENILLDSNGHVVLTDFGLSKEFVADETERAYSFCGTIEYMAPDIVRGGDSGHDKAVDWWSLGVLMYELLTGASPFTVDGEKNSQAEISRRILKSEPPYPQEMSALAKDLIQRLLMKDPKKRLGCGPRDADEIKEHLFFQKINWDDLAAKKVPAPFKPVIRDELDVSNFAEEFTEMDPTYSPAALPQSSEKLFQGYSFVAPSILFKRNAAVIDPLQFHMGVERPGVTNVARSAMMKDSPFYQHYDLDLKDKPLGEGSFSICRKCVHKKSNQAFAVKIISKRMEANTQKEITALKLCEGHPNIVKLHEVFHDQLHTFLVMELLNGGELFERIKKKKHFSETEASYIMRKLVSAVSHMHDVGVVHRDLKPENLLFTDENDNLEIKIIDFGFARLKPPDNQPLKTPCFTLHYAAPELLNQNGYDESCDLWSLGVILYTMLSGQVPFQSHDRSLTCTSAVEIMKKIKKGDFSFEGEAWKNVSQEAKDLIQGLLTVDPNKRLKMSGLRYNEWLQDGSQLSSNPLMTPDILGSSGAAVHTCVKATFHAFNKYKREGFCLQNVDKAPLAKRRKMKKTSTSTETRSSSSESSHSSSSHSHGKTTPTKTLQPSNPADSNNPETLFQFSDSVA

[16] = target: Ribosomal protein S6 kinase alpha-5 (Homo sapiens) (UniProt O75582); settings: at 1 µM
[17] = target: Ribosomal protein S6 kinase alpha-4 (Homo sapiens) (UniProt O75676); settings: at 0.1 µM
Sequence of Ribosomal protein S6 kinase alpha-4 (Homo sapiens) (O75676 whole entry, looked up): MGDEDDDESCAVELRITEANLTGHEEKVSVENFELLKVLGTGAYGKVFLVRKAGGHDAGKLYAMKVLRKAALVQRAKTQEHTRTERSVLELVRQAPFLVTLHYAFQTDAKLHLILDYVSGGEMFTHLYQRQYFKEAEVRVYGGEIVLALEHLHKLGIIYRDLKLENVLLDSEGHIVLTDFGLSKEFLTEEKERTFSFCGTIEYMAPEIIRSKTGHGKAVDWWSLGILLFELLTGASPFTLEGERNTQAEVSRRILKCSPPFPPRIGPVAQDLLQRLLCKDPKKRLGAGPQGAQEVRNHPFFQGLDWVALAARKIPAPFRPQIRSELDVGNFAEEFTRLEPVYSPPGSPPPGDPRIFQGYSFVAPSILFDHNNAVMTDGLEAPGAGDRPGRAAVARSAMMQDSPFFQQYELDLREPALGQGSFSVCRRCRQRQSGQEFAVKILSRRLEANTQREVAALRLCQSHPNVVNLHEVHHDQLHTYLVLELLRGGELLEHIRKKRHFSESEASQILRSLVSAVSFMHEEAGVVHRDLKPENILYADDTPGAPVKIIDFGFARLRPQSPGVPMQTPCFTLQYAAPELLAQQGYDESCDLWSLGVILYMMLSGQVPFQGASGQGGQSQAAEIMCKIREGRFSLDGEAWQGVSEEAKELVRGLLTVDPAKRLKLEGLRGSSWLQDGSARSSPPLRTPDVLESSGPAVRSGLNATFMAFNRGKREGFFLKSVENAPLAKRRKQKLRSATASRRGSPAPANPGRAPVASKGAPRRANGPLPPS

[18] = target: Ribosomal protein S6 kinase alpha-4 (Homo sapiens) (UniProt O75676); settings: at 1 µM
[19] = target: Ribosomal protein S6 kinase beta-1 (Homo sapiens) (UniProt P23443); settings: at 0.1 µM
Sequence of Ribosomal protein S6 kinase beta-1 (Homo sapiens) (P23443 whole entry, looked up): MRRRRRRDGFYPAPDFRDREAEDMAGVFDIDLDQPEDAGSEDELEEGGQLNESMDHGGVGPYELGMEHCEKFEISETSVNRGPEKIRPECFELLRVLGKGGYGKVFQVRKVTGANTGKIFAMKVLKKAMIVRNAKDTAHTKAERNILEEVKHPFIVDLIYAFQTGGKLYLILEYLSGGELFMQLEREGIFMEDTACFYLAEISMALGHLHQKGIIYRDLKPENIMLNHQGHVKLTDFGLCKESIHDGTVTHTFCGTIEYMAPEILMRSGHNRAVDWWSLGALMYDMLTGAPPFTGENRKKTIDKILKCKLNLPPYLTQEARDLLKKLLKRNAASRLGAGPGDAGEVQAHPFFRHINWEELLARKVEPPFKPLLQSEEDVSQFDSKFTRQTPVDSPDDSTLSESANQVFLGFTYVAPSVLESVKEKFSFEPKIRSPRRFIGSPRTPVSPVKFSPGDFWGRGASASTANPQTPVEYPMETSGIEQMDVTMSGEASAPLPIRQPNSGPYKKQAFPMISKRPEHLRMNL

[20] = target: Ribosomal protein S6 kinase beta-1 (Homo sapiens) (UniProt P23443); settings: at 1 µM

Sequence of RAC-alpha serine/threonine-protein kinase (Homo sapiens) (P31749 whole entry): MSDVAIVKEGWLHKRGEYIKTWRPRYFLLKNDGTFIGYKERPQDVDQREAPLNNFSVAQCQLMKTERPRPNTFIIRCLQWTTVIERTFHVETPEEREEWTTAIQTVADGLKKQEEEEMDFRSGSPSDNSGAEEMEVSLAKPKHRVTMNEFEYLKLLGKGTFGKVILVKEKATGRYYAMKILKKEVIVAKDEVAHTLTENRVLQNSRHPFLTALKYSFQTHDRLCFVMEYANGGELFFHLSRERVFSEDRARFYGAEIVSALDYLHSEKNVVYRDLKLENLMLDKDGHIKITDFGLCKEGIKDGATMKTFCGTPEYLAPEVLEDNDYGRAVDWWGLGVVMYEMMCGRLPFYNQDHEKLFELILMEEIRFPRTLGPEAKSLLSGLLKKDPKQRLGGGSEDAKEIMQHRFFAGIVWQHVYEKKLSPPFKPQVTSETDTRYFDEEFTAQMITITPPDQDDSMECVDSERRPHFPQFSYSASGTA

Compound | inhibition [1] | inhibition [2] | inhibition [3] | inhibition [4] | inhibition [5] | inhibition [6] | inhibition [7] | inhibition [8] | inhibition [9] | inhibition [10] | inhibition [11] | inhibition [12] | inhibition [13] | inhibition [14] | inhibition [15] | inhibition [16] | inhibition [17] | inhibition [18] | inhibition [19] | inhibition [20]
NC(=O)c1cc(-c2ccncc2)cc(-c2ccccc2)c1N | 0.73% | 0.01% | 1.93% | 2.56% | 0.25% | 3.46% | 3.52% | 3.56% | 5.22% | 9.17% | 0.84% | -0.04% | 1.07% | 2.4% | -1.53% | 0.93% | 2.32% | 3.43% | 3.54% | 2.1%
COc1cccc(-n2cnc3c(N/N=C/c4ccncc4)ncnc32)c1 | -4.15% | -3.41% | -3.57% | -4.73% | -4.17% | -3.32% | 2.45% | 8.28% | 1.71% | 5.64% | 1.59% | 3.69% | 0.38% | 0.7% | -0.31% | 1.02% | 2.44% | 3.95% | -0.32% | 1.15%
CCS(=O)(=O)c1ccc(OC)c(Nc2ncc(-c3cccc(-c4ccccc4F)c3)o2)c1 | -0.24% | -0.11% | 0.25% | 0.43% | 1.02% | -0.29% | 1.94% | -0.56% | 0.7% | -0.85% | -0.09% | -0.52% | 0.66% | 1.36% | 0.09% | 1.42% | 0.74% | 1.94% | 0.15% | 1.18%
Fc1ccc(-c2ncn(C3CCNCC3)c2-c2ccnc(Oc3ccc(F)c(F)c3)n2)cc1 | -3% | -3.59% | -3.3% | -2.56% | -2.6% | -1.9% | -0.72% | 2.05% | 9.11% | 1.73% | -3.08% | -2.58% | -0.68% | -0.35% | 0.54% | -0.7% | 3.37% | 4.69% | 0.73% | 0.63%
N#Cc1ccc(Oc2nccc(-c3c(-c4ccc(F)cc4)ncn3C3CCNCC3)n2)cc1 | -0.06% | 0.41% | 0.99% | 3.57% | 2.37% | 2.2% | -0.24% | 2.68% | 8.83% | 5.35% | -6.56% | -3.04% | -1.06% | 0.02% | 1.54% | -0.96% | 3.03% | 1.76% | 1.84% | 2.31%
Nc1nccc(-c2c(-c3ccc(F)cc3)ncn2C2CCC(O)CC2)n1 (stereo not given) | -1.5% | -1.14% | -2.08% | -1.44% | -1.82% | 0.5% | 1.78% | -1.92% | -3.24% | -1.89% | -0.25% | -0.81% | 0.88% | 0.56% | -1.03% | -0.24% | -1.62% | -0.73% | -1.59% | -1.84%
COc1cc2ncn(-c3cc(OCCc4ccccc4)c(C(N)=O)s3)c2cc1OC | 0.55% | 0.01% | 1.52% | 0.89% | 1.12% | -0.88% | -2.45% | -0.33% | 2.29% | 2.5% | 1.17% | 2.94% | 1.02% | 1.01% | 1.83% | 0.4% | 0.49% | 0.9% | 1.13% | 0.05%
CCc1nccc2c1nc(-c1nonc1N)n2CC | -0.45% | 0.43% | 0.34% | 1.71% | 0.28% | 0.55% | -0.76% | -2.13% | -2.75% | 2.78% | 0.8% | 1.36% | 0.74% | 3.39% | 6.51% | 37.7% | 2.18% | 19.5% | 10.5% | 49.6%
CS(=O)(=O)CCNCc1ccc(-c2ccc3ncnc(Nc4ccc(OCc5ccccc5)c(Br)c4)c3c2)o1 | -2.58% | -2.2% | -3.3% | -3.04% | -3.44% | -0.54% | -2.27% | 2.12% | 10.1% | 0.45% | -6.6% | -3.23% | -0.18% | -0.76% | 1.16% | -1.75% | 2.02% | 0.82% | 0.95% | 0.5%
COc1ccc2ncn(-c3cc(O[C@H](C)c4ccccc4Cl)c(C(N)=O)s3)c2c1 | -3.63% | -2.95% | -2.65% | -2.8% | -2.12% | -1.2% | -0.3% | 0.35% | 8.25% | 2.33% | -0.38% | 1.13% | 0.7% | 3.24% | 2.21% | 1.33% | 3.9% | 2.99% | 0.38% | 2.8%
COc1cc2ncn(-c3cc(OCc4cccs4)c(C(N)=O)s3)c2cc1OC | -2.85% | -1.83% | -1.63% | -2.73% | -3.06% | -3.04% | 4.35% | 17.9% | 5.59% | 13% | 2.82% | 7.52% | 1.67% | 1.38% | 2.22% | 5.4% | 4.25% | 8% | 1.35% | 3.91%
O=C(Nc1n[nH]c2nc(-c3ccco3)ccc12)C1CC1 | -0.33% | 0.8% | 0.45% | 0.89% | 0.35% | 0.8% | 1.97% | -2.2% | -1.29% | -7.98% | -0.04% | -0.15% | 0.63% | 3.54% | 6.97% | 8.4% | 1.68% | 3.29% | 1.44% | 2.43%
COc1cccc(/C=N/Nc2ncnc3c2cnn3-c2cccc(OC)c2)c1 | 1.02% | -0.26% | 2.42% | 1.51% | 2.66% | 3.67% | 5.6% | 4.38% | 9.5% | 5.51% | 1.64% | -0.23% | -0.8% | 0.84% | 2.19% | -0.07% | 2.48% | 2.78% | 1.49% | 2.2%

— ChEMBL document CHEMBL1961873, “Compounds: GSK PKIS; Assays: Nanosyn kinase panel” (2012)
